Results filed as inconclusive are left out. Active and inactive are the calls of the source. Unless noted, the rule behind the calls is not given here.
Tests used:
[1] = rapamycin-like changes in RPL19A-GFP expression – cell-based, S. cerevisiae, multiplex flow cytometry, primary screen (AID 1862; in the data active = percent of DMSO control GFP below about 86%;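 note: lower values mimic rapamycin by blocking the RPL19A rise seen in DMSO cells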); conditions: S. cerevisiae RPL19A-GFP strain, flow cytometry fluorescence, 3 h; at 10 µM; stronger effect = lower value
[2] = TOR pathway GLN3 branch reporter MEP2-GFP changes – S. cerevisiae, multiplex flow cytometry, primary screen (AID 1867;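 active = GFP response, as percent of the DMSO control, above the screen-wide mean plus 3 SD, about 139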;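 note: median GFP channel fluorescence of barcode-gated MEP2-GFP cells measured by flow cytometry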); conditions: S. cerevisiae MEP2-GFP strain, 3 h, at 10 µM, stronger effect = higher value
[3] = TOR pathway RTG branch CIT2 reporter changes – S. cerevisiae, GFP fusion, multiplex flow cytometry, primary screen (AID 1870;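 active = percent response above a set limit, the screen-wide mean plus 3 SD, cut at about 130% in these data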;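 note: barcoded CIT2-GFP strain pooled with four other GFP strains with rapamycin as positive control; median GFP fluorescence per well over plate mean of DMSO wells so 100% = DMSO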); conditions: S. cerevisiae CIT2-GFP expression, 3 h, at 10 µM, stronger effect = higher value
[4] = TOR pathway LAP4-GFP level changes – S. cerevisiae, multiplex flow cytometry, primary screen (AID 1873;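 active = GFP signal, as percent of the solvent control, above the screen mean plus 3 SD, about 149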); conditions: S. cerevisiae LAP4-GFP expression, 3 h, at 10 µM, stronger effect = higher value
[5] = reduced mouse 2C T cell binding to pMHC/ICAM-1 vesicles – MLPCN validation set, flow cytometry, LFA-1/ICAM-1 modulator project, pilot screen (AID 2523;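 active = response below a set limit, under 55% cells CD8-positive and vesicle-bound, and CD8 cells' 90th-percentile brightness under 279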;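 for vesicle binding response: mean PE anti-B7-1 fluorescence of CD8+ cells relative to row control; 100% = QL9-loaded vesicles with DMSO vehicle in the same plate row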); conditions: 2C mouse CD8+ T cells, at 7 µM, stronger effect = lower value; double positive events: measured here: CD8+/vesicle+ event percentage
[6] = biological target: Integrin beta-1 (Homo sapiens) + Integrin alpha-4 (Homo sapiens) (UniProt P13612+P05556); assay: alpha4beta1 integrin LIBS antibody binding reduction – U937 cells, HUTS-21 mAb, flow cytometry, validation set, VLA-4 allosteric modulator project, pilot screen (AID 2674;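 active = inhibition above 50%, about 3 SD of the validation set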;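 note: antibody binding induced by the VLA-4 ligand LDV present at three times its Kd; 0% = LDV ligand with antibody and no compound and 100% = antibody without LDV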); conditions: HUTS-21 LIBS mAb binding, at 6.7 µM, stronger effect = higher value
[7] = calorie-restriction mimetic ROS inhibitors, yeast – validation compound set, pilot screen (AID 2706;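 active = superoxide response below 65% of plate, a cut near 3 SD across the whole screen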;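 note: yeast exposed to compound for one week at 30 degrees C before staining; 100% = mean of all compound wells on the same plate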); conditions: S. cerevisiae aging, superoxide DHE fluorescence; at 10 µM; stronger effect = lower value
[8] = biological target: Beta-adrenergic receptor kinase 1 (Homo sapiens) (UniProt P25098); assay: GRK2 binders displacing RNA aptamer, biochemical, validation, human GRK2, bead flow cytometry (AID 488806;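 active = aptamer binding inhibition above 30%, about 3 SD of noise from non-fluorescent compounds; inactive = inhibition at or below 30%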); conditions: bead-bound GRK2, FAM-aptamer displacement, at 10 µM, stronger effect = higher value
[9] = biological target: AP-2 complex subunit beta (Homo sapiens) (UniProt P63010); assay: beta-arrestin/AP2 interaction blockers – biochemical, validation set, GST-AP2 beads, flow cytometry, pilot screen (AID 504541;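 active = inhibition above 54%, about 3 SD of non-fluorescent compounds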;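 note: AP2 carries R879A mutation and is captured from E. coli lysate; bead-bound FITC arrestin peptide fluorescence measuring arrestin peptide binding to AP2; 0% = DMSO wells and 100% = excess unlabeled arrestin peptide control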); conditions: FITC arrestin peptide, at 10 µM, stronger effect = higher value
[10] = cytosolic pH regulators acting via V-ATPase – S. cerevisiae, pHLuorin, HTS validation (AID 504600; in the data active = response above about 15%;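 note: plate controls were DMSO for no effect and reference compound for full effect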); conditions: V-ATPase proton transport, at 10 µM, stronger effect = higher value
[11] = system: anti-desmoglein-3 scFv antibody binding to human DSG3; assay: blockers of pathogenic pemphigus antibody–desmoglein-3 binding – biochemical, validation compound set, bead-based, flow cytometry, pilot screen (AID 588368;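 active = binding below the plate cutoff, the plate median minus 3 SD, with a reading above zero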;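 note: signal is the median channel fluorescence of bead-bound GFP antibody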); conditions: Protein G beads, DSG3-Fc, scFv-GFP binding, at 10 µM, stronger effect = lower value
[12] = system: Botulinum neurotoxin type F light chain protease (Clostridium botulinum); assay: Clostridium botulinum type F light chain protease inhibitors, microsphere substrate cleavage, validation (AID 588459); conditions: multiplex microsphere protease substrate cleavage assay, flow cytometry; at 10 µM; stronger effect = higher value
[13] = biological target: Botulinum neurotoxin type A (Clostridium botulinum) (UniProt P0DPI0); assay: BoNT/A light chain protease inhibitors, biochemical, multiplex microsphere flow cytometry, validation set (AID 588460); conditions: at 10 µM, stronger effect = higher value
[14] = biological target: Lethal factor (Bacillus anthracis) (UniProt P15917); assay: Bacillus anthracis lethal factor inhibition, microsphere flow cytometry protease assay, validation at 10 µM (AID 588461); conditions: multiplex microsphere protease cleavage assay, stronger effect = higher value
[15] = Nile Red efflux blockade in pump-expressing yeast – validation compound set, multiplex, phenotypic, pilot screen (AID 588506;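 active = efflux inhibition above 0.42, the validation set average plus 4 SD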;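 note: Nile Red retained in cells so higher fluorescence means more efflux inhibition; 0 = negative control wells and 1 = enniatin B 25 µM full block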); conditions: S. cerevisiae pump-expressing triplex, Nile Red efflux flow cytometry; at 10 µM; stronger effect = higher value
[16] = biological target: ATP-binding cassette sub-family B member 6 (Homo sapiens) (UniProt Q9NP58); assay: blockers of ABCB6-driven porphyrin uptake – K562-ABCB6 cells, flow cytometry, validation set, pilot screen (AID 588550;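 active = inhibition above the screen-wide mean plus 3 SD, about 51%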;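 note: 0% = DMSO wells and 100% = benzethonium chloride 70 µM positive control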); conditions: K562-ABCB6 porphyrin accumulation, 1 h, at 10 µM, stronger effect = higher value
[17] = AML differentiation inducers, ER-HoxA9 marrow cells – cell-based, GFP/MAC1 double positive, flow cytometry, validation set, primary screen (AID 588685;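 active = differentiation response of at least 50%, scaled between solvent and reference control, from cells with both markers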;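 note: compound exposure lasts four days before antibody staining and flow analysis; 0% = DMSO wells and 100% = 5 µM fulvestrant positive control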); conditions: stronger effect = higher value
[18] = hit retest on RPL19A-GFP reporter strain – cell-based, S. cerevisiae, flow cytometry, cherry picks, mother/daughter gates, confirmation (AID 2270;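 active = GFP response below 50% of the DMSO control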); conditions: 3 h, at 10 µM, stronger effect = lower value, 100 = same GFP as DMSO wells
[19] = yeast TOR pathway reporter LAP4-GFP change – cell-based, cherry picks, flow cytometry, mother/daughter gates, confirmation (AID 2271;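 active = GFP response above 150% of the DMSO control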;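 note: ratio of sample to DMSO plate mean so 100% equals DMSO level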); conditions: S. cerevisiae LAP4-GFP strain, 3 h, at 10 µM, stronger effect = higher value
[20] = TOR pathway CIT2 reporter hit retest – S. cerevisiae, GFP fusion, cherry picks, mother/daughter gates, confirmation (AID 2274;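 active = GFP response above 150% of the DMSO level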); conditions: S. cerevisiae CIT2-GFP strain, flow cytometry, 3 h, at 10 µM, stronger effect = higher value
[21] = measured here: daughter cell gate
[22] = measured here: mother cell gate
[23] = measured here: daughter cell gate response
[24] = measured here: mother cell gate response

CC(=O)C1=C(C)OC(N)=C(C(=O)OC(C)C)C12C(=O)Nc1ccccc12 (stereo not given)
56.3%: double positive events [5]
inactive: percent of DMSO control GFP [1] 102% | GFP response vs DMSO [2] 105% | percent response of DMSO control [3] 103% | GFP response vs DMSO [4] 99.4% | vesicle binding response [5] 194% | inhibition [6] 0.69% | superoxide response (% of plate) [7] 103% | aptamer binding inhibition [8] 0% | inhibition [9] 0.23% | response [10] -0.91% | binding (% of control) [11] 93.8% | inhibition [12] -2.3% | inhibition [13] -0.1% | inhibition [14] -1.4% | efflux inhibition (fraction of control) [15] 0.1 | inhibition [16] 8% | differentiation response [17] -18%

CCN(CC)C(=O)N[C@H]1C[C@@H]2c3cccc4[nH]cc(c34)C[C@H]2N(C)C1
inactive: percent of DMSO control GFP [1] 101% | GFP response vs DMSO [2] 107% | percent response of DMSO control [3] 101% | GFP response vs DMSO [4] 94% | vesicle binding response [5] 197% | inhibition [6] -11.9% | aptamer binding inhibition [8] -2% | inhibition [9] 28.7% | response [10] -1.97% | binding (% of control) [11] 101% | inhibition [12] -2.6% | inhibition [13] -1.3% | inhibition [14] -36% | efflux inhibition (fraction of control) [15] 0.36 | inhibition [16] -252% | differentiation response [17] 21.8%
62.5%: double positive events [5]

O=Cc1cn(Cc2ccc(F)cc2)c2ccccc12
inactive: percent of DMSO control GFP [1] 97.8% | GFP response vs DMSO [2] 113% | percent response of DMSO control [3] 90.1% | GFP response vs DMSO [4] 129% | vesicle binding response [5] 173% | inhibition [6] 2.3% | superoxide response (% of plate) [7] 99.1% | aptamer binding inhibition [8] 1% | inhibition [9] 49.4% | response [10] -7.85% | binding (% of control) [11] 97.2% | inhibition [12] 8.3% | inhibition [13] 3.1% | inhibition [14] 3.2% | efflux inhibition (fraction of control) [15] 0.12 | inhibition [16] 2%
active: differentiation response [17] 93.6%
60.5%: double positive events [5]

CC(C)(C)NCC(O)c1cc(Cl)c(N)c(Cl)c1 (stereo not given)
inactive: percent of DMSO control GFP [1] 104% | GFP response vs DMSO [2] 102% | percent response of DMSO control [3] 97.6% | GFP response vs DMSO [4] 99.1% | vesicle binding response [5] 138% | inhibition [6] -21.2% | superoxide response (% of plate) [7] 94.5% | aptamer binding inhibition [8] -1% | inhibition [9] -12.6% | response [10] 1.54% | binding (% of control) [11] 112% | inhibition [12] 2.9% | inhibition [13] 2.2% | inhibition [14] 6.8% | efflux inhibition (fraction of control) [15] -0.28 | inhibition [16] 2% | differentiation response [17] 17.4%
60.7%: double positive events [5]

COc1ccc(N2C(=O)/C(=C/c3ccco3)C(=O)NC2=S)cc1
94.1%: GFP response relative to DMSO [19, 23]
inactive: GFP response vs DMSO [18] 97.4% | GFP response relative to DMSO [19] 91.4% | GFP response, % of DMSO [20] 91.3%
102%: GFP response vs DMSO [18, 21]
94.2%: GFP response relative to DMSO [19, 24]
83.7%: GFP response, % of DMSO [20, 22]
91.4%: GFP response vs DMSO [18, 22]
103%: GFP response, % of DMSO [20, 21]

N#CC(C#N)=NNc1ccc(-n2ccc(C(F)(F)F)n2)cc1
104%: GFP response relative to DMSO ([19]; measured here: daughter cell gate response, 100 means same as DMSO control)
96.9%: GFP response vs DMSO [18, 22]
97.6%: GFP response vs DMSO [18, 21] | GFP response, % of DMSO [20, 21]
111%: GFP response relative to DMSO ([19]; measured here: mother cell gate response, 100 means same as DMSO control)
inactive: GFP response vs DMSO [18] 98% | GFP response relative to DMSO ([19]; 100 means same as DMSO control) 111% | GFP response, % of DMSO [20] 97.2%
97.1%: GFP response, % of DMSO [20, 22]

CCOC(=O)C1=C(C)OC(N)=C(C(=O)OCC)[C@@]12C(=O)N(CC(N)=O)c1ccccc12
inactive: percent of DMSO control GFP [1] 90.9% | GFP response vs DMSO [2] 120% | percent response of DMSO control [3] 110% | GFP response vs DMSO [4] 71% | inhibition [6] 18.1% | superoxide response (% of plate) [7] 104% | aptamer binding inhibition [8] -1% | inhibition [9] -3.6% | response [10] 1.98% | binding (% of control) [11] 104% | inhibition [12] 0.6% | inhibition [13] -0.3% | inhibition [14] 0.4% | efflux inhibition (fraction of control) [15] -0.31 | inhibition [16] 6% | differentiation response [17] 4.09%
43.7%: double positive events [5]
active: vesicle binding response [5] 66.2%

CN1CCN(c2ccc([N+](=O)[O-])c(Sc3ccccn3)c2)CC1
99.5%: GFP response vs DMSO [18, 22]
98.9%: GFP response vs DMSO [18, 21]
96%: GFP response relative to DMSO [19, 23]
95.1%: GFP response relative to DMSO [19, 24]
102%: GFP response, % of DMSO [20, 22]
103%: GFP response, % of DMSO [20, 21]
inactive: GFP response vs DMSO [18] 98.4% | GFP response relative to DMSO [19] 95.4% | GFP response, % of DMSO [20] 103%

Cc1cccn2c(NCC3CCCO3)c(C(C)C)nc12 (stereo not given)
inactive: GFP response vs DMSO [18] 99.1% | GFP response relative to DMSO [19] 97.7% | GFP response, % of DMSO [20] 106%
105%: GFP response, % of DMSO [20, 22]
100%: GFP response vs DMSO [18, 21] | GFP response vs DMSO [18, 22]
106%: GFP response, % of DMSO [20, 21]
96.5%: GFP response relative to DMSO [19, 23] | GFP response relative to DMSO [19, 24]

O=c1[nH]c(=O)n(Cc2ccc(F)cc2)c(O)c1C=NCCN1CCCCC1
94.8%: GFP response vs DMSO [18, 22]
94.4%: GFP response relative to DMSO [19, 23] | GFP response relative to DMSO [19, 24]
97.6%: GFP response, % of DMSO [20, 21]
94.9%: GFP response, % of DMSO [20, 22]
inactive: GFP response vs DMSO [18] 96.9% | GFP response relative to DMSO [19] 95.3% | GFP response, % of DMSO [20] 95.8%
97%: GFP response vs DMSO [18, 21]

O=C1NC(=O)N(Cc2ccco2)C(=O)/C1=C/c1ccc(-c2cccc([N+](=O)[O-])c2)o1
85.8%: GFP response, % of DMSO [20, 22]
96.7%: GFP response vs DMSO [18, 22]
95.6%: GFP response, % of DMSO [20, 21]
176%: GFP response relative to DMSO [19, 24]
151%: GFP response relative to DMSO [19, 23]
inactive: GFP response vs DMSO [18] 102% | GFP response, % of DMSO [20] 93%
102%: GFP response vs DMSO [18, 21]
active: GFP response relative to DMSO [19] 167%

C=CC1CN2CCC1CC2[C@@H](OC(=O)c1ccc(OC)cc1)c1ccnc2ccccc12 (stereo not given in full)
59.2%: double positive events [5]
inactive: percent of DMSO control GFP [1] 96.1% | percent response of DMSO control [3] 107% | GFP response vs DMSO [4] 74.8% | vesicle binding response [5] 222% | inhibition [6] 4.52% | superoxide response (% of plate) [7] 105% | aptamer binding inhibition [8] -2% | inhibition [9] -4.1% | response [10] -0.74% | binding (% of control) [11] 109% | inhibition [12] 2.8% | inhibition [13] 0.4% | inhibition [14] -2% | efflux inhibition (fraction of control) [15] 0.01 | inhibition [16] 5% | differentiation response [17] -8.19%

Source: PubChem BioAssay
